Screen size: about 310,000 compounds; about 18,000 (5.8%) were called active. Not shown: some 22% with an inconclusive outcome. Only a selection was taken, and actives are over-represented in it overall. A number with no mark means an inactive call. The call rests on the fitted dose curve; in most records, active means well fitted inhibition curve with a large enough effect; inconclusive means small, poorly fitted or top-dose-only effect, or another doubt; inactive means no such curve, though single readings can be large or run the other way.
On the % scale 0 is the no-effect control and ±100 the full control effect; potency means the concentration at half of the fitted maximal effect.

This test is described as follows: Primary qHTS for delayed death inhibitors of the malarial parasite plastid, 48 hour incubation. As to conditions: P. falciparum luciferase growth in erythrocytes; series mostly up to 28.7 µM; activity change, negative = inhibition: at the top concentration. The method in brief: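 Luminescence readout; reporter = integrated firefly luciferase in P. falciparum. RBC culture at 2% hematocrit, 0.1% parasitemia final, 37 C/5% CO2; decreased signal taken as growth inhibition.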
In general terms: In qHTS, concentration-response curves come from the screen itself.
In the case of `Cc1ccc(S(=O)(=O)N2CCN(C(=O)CSc3cc(C)ccc3C)CC2)c(C)c1`, the “activity change, negative = inhibition” value is -1.45%.

Turning to `CC(NC(=O)c1ccccc1C(=O)O)c1ccc(-n2ccnc2)cc1` (centres undefined), the “activity change, negative = inhibition” value was 0%.

For `CCc1cccc(NC(=O)COC(=O)C2CCN(c3ccc(C(F)(F)F)cn3)CC2)c1`, the “activity change, negative = inhibition” value is 52.4%.

Turning to `COc1cc(OC)cc(-c2c(-c3ccc(F)cc3)c3cc(-c4ccc5cc[nH]c5c4)ccc3n2C)c1`, the Potency is 5.22 µM (active).

`Cc1c(Cc2ccccc2)c(=O)oc2cc(OCC(N)=O)ccc12`: the Potency was 4.15 µM (active).

With `Cc1nc(N2CCN(c3ccccn3)CC2)c2c(C)c(C(=O)Nc3ccc(F)cc3)sc2n1`, the Potency was 13.1 µM (active).

For `Cc1cc(N2CCN(c3ccccc3)CC2)nc(N2CCOCC2)n1`, the “activity change, negative = inhibition” value was -20.2%.

`CCC(c1nnnn1C1CCCC1)N1CCN(C(=O)c2ccco2)CC1` (centres undefined): the Potency was 8.28 µM (active).

On to `COc1ccc(C2=NS(=O)(=O)N(C)C(C(=O)N3CCCCC3)=C2)cc1`, for which the “activity change, negative = inhibition” value is -6.99%.

As for `O=C(c1ccc(Cn2cc([N+](=O)[O-])cn2)o1)N1CCCC1`, the “activity change, negative = inhibition” value was 11.5%.

Turning to `COc1ccc2ccn(C)c2c1`, the “activity change, negative = inhibition” value is 3.12%.

On to `Cc1cc(NC(=O)CCS(=O)(=O)c2ccc(F)cc2)no1`, for which the “activity change, negative = inhibition” value is -24.6%.

Take `O=C(c1cc(COc2ccc(F)c(F)c2)on1)N1CCOCC1`: the “activity change, negative = inhibition” value is 52.7%.

On to `CCCCc1ccc(NC(=O)CN2C(=O)NC(Cc3ccccc3)C2=O)cc1` (centres undefined), for which the “activity change, negative = inhibition” value was -23.3%.

For `Nc1nc(SCc2cccc(Br)c2)n[nH]1`, the “activity change, negative = inhibition” value is -0.207%.

Turning to `NNC(=O)c1ccc(Cl)cc1Cl`, the “activity change, negative = inhibition” value was 10.5%.

Regarding `Cc1ccc2[nH]c(=O)c(CN(C)S(=O)(=O)c3cccc4nonc34)cc2c1`, the “activity change, negative = inhibition” value was 21.1%.

In the case of `Cc1ccc(N(C(=O)Cc2cccs2)C(C(=O)NCC2CCCO2)c2ccncc2)cc1` (centres undefined), the “activity change, negative = inhibition” value is -1.9%.

As to `CSc1nc(N)c(C#N)c(-c2ccccc2Cl)c1C#N`, the “activity change, negative = inhibition” value was 3.07%.

As for `COCCCNC(=S)N(CCN(C)C)Cc1cc2cc3c(cc2[nH]c1=O)OCCO3`, the “activity change, negative = inhibition” value is -21.6%.

`CN(C(=O)c1ccccc1)c1nccnc1C#N`: the “activity change, negative = inhibition” value was -8.71%.

Take `COc1ccc(OCCn2ccnc2C)cc1`: the “activity change, negative = inhibition” value is 10.7%.

For the compound `C/C=N/N(c1ccccc1)c1ccccc1`, the Potency was 10.4 µM (active).

For `COC(=O)c1ccc(N2CCOCC2)c(NC(=O)c2ccc3c(c2)OCCO3)c1`, the “activity change, negative = inhibition” value was -2.73%.

For `COc1ccc(OCc2cc(C(=O)N3CCCC3)no2)c2ccccc12`, the “activity change, negative = inhibition” value was -19.2%.

As for `Cc1sc2ncn(CC(=O)NCCCC(=O)N3CCN(c4ccccc4F)CC3)c(=O)c2c1C`, the “activity change, negative = inhibition” value was 17.2%.

In the case of `COc1ccc(CN(C(=O)CSc2nnc(-c3ccc(OC)c(OC)c3)o2)c2ccc(F)cc2)cc1`, the Potency is 9.28 µM (active).

For `Cc1ccc(S(=O)(=O)CCC(=O)OCC(=O)NCCc2ccc(S(N)(=O)=O)cc2)cc1`, the “activity change, negative = inhibition” value was -10.4%.

As for `COc1ccc(OC)c(NC(=O)c2ccc3c(c2)CCN3S(C)(=O)=O)c1`, the “activity change, negative = inhibition” value was -15.2%.

Take `COc1ccccc1NC(=O)c1cc(Cl)nnc1Cl`: the “activity change, negative = inhibition” value is -20.4%.

In the case of `COc1ccc(C(=O)C2CCCN(S(=O)(=O)c3cccc(C)c3)C2)c(C)c1` (centres undefined), the “activity change, negative = inhibition” value was 5.74%.

With `O=C(O)CSc1ccc(S(=O)(=O)N2CCCC2)cn1`, the “activity change, negative = inhibition” value was 5%.

Turning to `O=c1onc(-c2c(F)cccc2F)n1-c1ccccc1Cl`, the activity change, negative = inhibition is 4.36% [at 0.00184 µM].

As to `CC(NC(=O)c1cccc(S(=O)(=O)N2CCc3ccccc3C2)c1)c1ccco1` (centres undefined), the “activity change, negative = inhibition” value was 9.95%.

For the compound `NC1=NC(=O)S/C1=C\c1ccc(O)cc1`, the “activity change, negative = inhibition” value was 30.8%.

For the compound `CCOc1ccc2[nH]c(=O)c(C(c3nnnn3CCOC)N3CCOCC3)cc2c1` (centres undefined), the “activity change, negative = inhibition” value was -3.1%.

Regarding `COc1ccccc1CNC(=O)Cn1cc2c(n1)CCCC2`, the “activity change, negative = inhibition” value is 5.3%.

On to `COc1ccccc1C(c1nnnn1CC1CCCO1)N1CCN(c2ccccc2)CC1` (centres undefined), for which the Potency is 11.7 µM (active).

With `C=CCOc1cccc(CNCc2cccnc2)c1`, the “activity change, negative = inhibition” value was 8.42%.

Regarding `O=C(NCC1CCCO1)c1cc(-c2ccccc2)nc2ccccc12` (centres undefined), the “activity change, negative = inhibition” value is -16.3%.

In the case of `COc1ccc(N2CCN(C(=O)c3cccs3)CC2)cc1`, the “activity change, negative = inhibition” value is -15.9%.

For `COc1ccc(S(=O)(=O)n2nc(C)c(S(=O)(=O)N3CCOCC3)c2C)cc1`, the “activity change, negative = inhibition” value is 10.2%.

Regarding `Cc1cc(C(=O)COC(=O)c2cccs2)c(C)n1-c1c(C)n(C)n(-c2ccccc2)c1=O`, the “activity change, negative = inhibition” value was 15.2%.

Take `O=c1c2ccccc2oc2nc3n(c(=O)c12)CCCS3`: the “activity change, negative = inhibition” value was -4.62%.

As to `COc1ccc(S(=O)(=O)N2CCCCC2)cc1NC(=O)c1cc([N+](=O)[O-])ccc1N1CCOCC1`, the Potency was 9.28 µM (active).

Turning to `CC(Oc1ccc(F)cc1)C(=O)N1CCN(c2ncccn2)CC1` (centres undefined), the “activity change, negative = inhibition” value is 4.64%.

As for `Cc1cc(C)n2nc(C(=O)Nc3cccc(S(=O)(=O)N4CCOCC4)c3)nc2n1`, the “activity change, negative = inhibition” value is 11.9%.

As for `Cc1cc(C)c(S(=O)(=O)c2cc(F)ccc2C)c(=O)[nH]1`, the “activity change, negative = inhibition” value is 23.4%.

As to `COc1ccccc1C(=O)NCCC(=O)NN1C(=O)NC2(CCCCC2)C1=O`, the “activity change, negative = inhibition” value was 4.51%.

`CCn1c(O)c(N=NC(=O)c2cccc(S(=O)(=O)N3CCCCC3)c2)c2ccccc21`: the Potency is 11.7 µM (active).

In the case of `O=[N+]([O-])c1cccc(/C([O-])=C(/C(=S)Nc2ccccc2F)[n+]2ccccc2)c1`, the “activity change, negative = inhibition” value is 57.9%.

As for `CC(C)n1cnc2c(Nc3cccc(Cl)c3)nc(N(CCO)CCCO)nc21`, the Potency is 7.38 µM (active).

For the compound `O=C(Cn1c(NCCO)nc2ccccc21)c1ccc(Cl)cc1Cl`, the Potency is 13.1 µM (active).

As for `O=C1C(Cc2ccc(O)cc2)NC(=S)N1Cc1ccccc1` (centres undefined), the Potency was 2.94 µM (active).

Regarding `COc1cc2c(C(=O)O)c(C)n(C)c2c2ccccc12`, the activity change, negative = inhibition was 15.4% [at 0.00184 µM].

`CC(C)(C)c1cc[n+](-c2[nH]c(=O)sc2/C=N/N=C(\[O-])c2ccccc2)cc1`: the “activity change, negative = inhibition” value was -0.526%.

On to `COc1ccc(-c2csc(NC(=O)CCCc3cccs3)n2)cc1`, for which the “activity change, negative = inhibition” value was 5.99%.

Take `Cc1nn(C(C)C(=O)NCCC2=CCCCC2)c(=O)c2nn(-c3ccccc3)c(C)c12` (centres undefined): the “activity change, negative = inhibition” value was -12.9%.

For `CC(C)(C)n1nnnc1C(c1ccc2ncccc2c1)N1CCSCC1` (centres undefined), the Potency was 9.28 µM (active).

On to `CCN(CC)c1ccc(C(=O)NNC(=O)CCc2nc3ccccc3c(=O)[nH]2)cc1`, for which the “activity change, negative = inhibition” value is 0%.

Take `CCN1CCCC1CNC(=O)c1cc2cc(OC)c(OC)cc2[nH]1` (centres undefined): the “activity change, negative = inhibition” value is -23.7%.

As to `O=C(NC1CCN(Cc2ccccc2)CC1)c1c(F)cccc1F`, the “activity change, negative = inhibition” value was -5.58%.

With `COc1ccc(OC)c(NC(=O)Cc2cccs2)c1`, the “activity change, negative = inhibition” value was -3.98%.

`COc1ccc(C)cc1NC(=O)c1cc(-c2ccccc2)nc2c1cnn2C(C)C`: the Potency was 4.65 µM (active).
